Compound activity (PubChem BioAssay)
Shown are actives, neighbours in structure and some others; about 9.1% of the full set was active somewhere.
M1 ag – agonists of M1 muscarinic receptor. AID 626. B-score at 10 µM. CHO-M1 cells, Fluo-4 calcium fluorescence, agonist mode; active compounds read high. 3% of 64,000 active;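 active = fluorescence rise, raw or as B-score row- and column-corrected plate score, outside the 99.7% band of its plate's samples, either direction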
D1 mod – allosteric modulators of human D1 dopamine receptor. 5.9% of 58,000 active. P21728. B-score at 10 µM. HEK293 D1, CRE-luciferase, dopamine EC30 potentiation; actives deviate in either direction;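 active = luminescence count or its row- and column-corrected plate score outside the 99.7% band of the plate's sample wells, on either side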
Target sequence (P21728 whole entry, looked up): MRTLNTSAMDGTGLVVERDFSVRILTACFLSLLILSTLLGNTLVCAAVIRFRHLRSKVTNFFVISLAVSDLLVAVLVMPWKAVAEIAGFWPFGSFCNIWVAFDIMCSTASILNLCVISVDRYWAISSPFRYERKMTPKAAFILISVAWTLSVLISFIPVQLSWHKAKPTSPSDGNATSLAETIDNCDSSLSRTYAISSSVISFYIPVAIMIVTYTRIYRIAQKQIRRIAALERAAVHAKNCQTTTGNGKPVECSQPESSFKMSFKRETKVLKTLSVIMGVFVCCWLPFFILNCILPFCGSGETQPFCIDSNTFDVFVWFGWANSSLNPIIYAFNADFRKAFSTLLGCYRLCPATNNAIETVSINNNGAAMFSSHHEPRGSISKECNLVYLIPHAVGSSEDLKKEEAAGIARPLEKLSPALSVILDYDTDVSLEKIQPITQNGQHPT
M1 antag – blocks the rat M1 muscarinic receptor response to acetylcholine | P08482 | CHO-M1 cells, Fluo-4 calcium, ACh EC80 antagonist mode; active compounds read low | B-score at 10 µM | 3.4% of 64,000 active | AID 628;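 active = calcium fluorescence response, raw or row-and-column corrected B-score, differing from the plate sample mean either way at a set confidence level, mostly lower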
mHtt clearance – mutant huntingtin protein clearance; inhibition, % at 1.5 µM; 0.42% of 47,000 active; HeLa Exon1htt(103Q)mCFP, aggregate imaging; zero = plate's median compound well;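 active = inhibition of aggregate fluorescence above about 70%, also judged a hit by eye on the cell image, limit read from the data, passing the limit was not always enough; inconclusive = no rule stated for this call; inactive = not judged a hit on image review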;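 note: cells exposed to compound for three days before fixation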
M1 ag confirm – confirmation of rat M1 muscarinic receptor agonists | AID 1488 | shares compounds with M1 ag | CHO-M1 cells, Fluo-4 calcium fluorescence, agonist mode; actives lie on both sides | fluorescence change (max-min) at 10 µM | 19% of 1,700 active;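 active = fluorescence change differs from the solvent-only DMSO control mean at a set confidence level in both duplicate runs; inconclusive = differs from solvent-only control mean in just one of two runs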;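 note: an EC20 dose of acetylcholine follows compound addition during the same imaging run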
M4 ag counter – counter-screen for M1 agonists: activity at rat M4 receptor. shares compounds with M1 ag. CHO M4/Gqi5 cells, Fluo-4 calcium fluorescence, agonist mode; actives lie on both sides. fluorescence change (max-min) at 10 µM. 9% of 1,700 active. AID 1741;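 active = fluorescence change differing from the plate's solvent-only control wells at 99.7% confidence in both duplicates, whether higher or lower; inconclusive = differs from solvent controls in only one of two duplicates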
A number is an active result; – = inactive; ? = inconclusive; · = not tested or not shown.

SMILES	M1 ag	D1 mod	M1 antag	mHtt clearance	M1 ag confirm	M4 ag counter
Cc1ccc(NC(=O)CCSc2nnnn2-c2ccc3c(c2)OCO3)cc1C	-2.7	–	–	–	–	–
CCC(=O)N/C(=N\OCc1ccc(F)cc1)c1nonc1NC(=O)CC	·	·	·	–	·	·
O=C(NCc1cccnc1)C1c2ccccc2C(=O)N1Cc1ccco1 (configuration not stated)	11	–	–	–	–	–
CC(=O)c1cn(CC(=O)Nc2ccc(C)cc2C)c2ccccc12	·	·	·	–	·	·
O=S(=O)(Cc1ccc(Cl)cc1)N1CCCC1	–	–	–	·	·	·
CCOc1ccccc1C1C(C#N)=C(N)SC(N)=C1C#N	–	–	–	–	·	·
COc1ccc(NC(=O)C2Cc3ccccc3CN2C(=O)c2ccccc2)cn1 (configuration not stated)	16	–	–	–	?	?
O=S(=O)(c1ccc(Oc2ncnc3scc(-c4ccccc4)c23)cc1)N1CCOCC1	7	·	–	–	?	?
CC(C)n1nc(C(=O)OCC(=O)N(C)C2CCS(=O)(=O)C2)c2ccccc2c1=O (configuration not stated)	10	–	–	–	–	–
Cc1ccccc1N1OC2C(=O)N(c3ccc(F)cc3)C(=O)C2C1c1ccccn1 (configuration not stated)	13	–	–	·	–	–
CCCOc1ccc2ccccc2c1/C=N/n1c(C)nnc1-n1nc(C)cc1C	3.4	·	–	·	?	–
CN(C)/C=N/c1cnc(C(=O)c2ccc(Cl)cc2)n1C	–	–	–	–	·	·
Cc1ccc2c(C)nc(Nc3nc(CSc4nnnn4-c4ccccc4)cc(=O)[nH]3)nc2c1	8.6	–	–	·	–	–
O=C(CSc1nnc(Cc2cccs2)n1-c1ccc(Cl)cc1)NCc1ccc2c(c1)OCO2	·	·	·	–	·	·
N#CC1=C(N2CCCCC2)c2cc3c(n2C1=O)CCCC3	·	·	·	–	·	·
CCOc1cc(S(=O)(=O)NC2CCCC2)ccc1Cl	8.9	–	–	–	–	–
CCCOC(=O)c1ccc(OCC(O)Cn2c(C)nc3ccccc32)cc1 (configuration not stated)	5.7	-3.2	–	·	?	–
CCN1C(=S)SC(=O)C1=C1C=C(C)N(CCO)C(C)=C1	–	–	–	·	·	·
Cc1ccc(CSc2nc3c(c(=O)[nH]2)CCC3)cc1	2.3	–	–	·	–	–
O=C(N1CCCC1)n1c(Cc2ccccc2)nc2ccccc21	6.4	–	–	·	?	-82
COC(=O)c1cccc(NC(=O)CSc2nnc(COc3ccc(C#N)cc3)n2-c2ccccc2)c1	3.6	–	–	–	?	–
COC(=O)c1[nH]c2ccccc2c1NC(=O)CNC1CCCCC1	–	–	–	·	·	·
CCc1ccc(S(=O)(=O)NCc2cn3ccsc3n2)s1	3.3	–	–	·	–	–
COc1ccc(OC)c(S(=O)(=O)N2CCC(C(=O)Nc3cccc(C(F)(F)F)c3)CC2)c1	4.4	–	–	·	–	–
O=C(c1ccc2c(c1)N(Cc1ccccc1)CCS2)N1CCCCC1	·	·	·	–	·	·
SMILES	M1 ag	D1 mod	M1 antag	mHtt clearance	M1 ag confirm	M4 ag counter
CCOC(=O)C1=C(C)N2C(=C(C#N)[C@@H]1c1ccc(C(=O)OC)cc1)SC[C@@]2(O)C(C)(C)C	–	·	–	–	·	·
COc1cccc(OCCn2cc(C(=O)c3ccco3)c3ccccc32)c1	5	–	–	–	–	–
CCC(C)(C)NC(=O)CN(CC1CCCO1)C(=O)CCC(=O)Nc1nccs1 (configuration not stated)	–	–	–	·	·	·
O=C(COC(=O)CCC(=O)c1ccc2c(c1)OCCO2)NCc1ccc2c(c1)OCO2	–	–	–	·	·	·
O=C(CSc1nc2ccc(Cl)cc2[nH]1)NCc1ccco1	3.1	–	–	–	-25	-74
COc1cccc2cc(-c3nc(-c4cccs4)cs3)c(=O)oc12	14	-2.4	–	·	?	?
c1ccc(N2CCN(c3c4c(nc5ncnn35)CCC4)CC2)cc1	–	–	–	·	·	·
COc1ccc(CCNc2oc(COc3ccccc3F)nc2C#N)cc1OC	3	–	-2.1	–	–	-85
O=C(Cn1cnc2c(nnn2-c2ccc(F)cc2)c1=O)N1CCCc2ccccc21	-3.2	–	–	–	–	–
CCOc1ccc(NC(=O)CC2CC(C)(C)OC2=O)cc1 (configuration not stated)	12	–	–	·	–	?
c1ccc(Nc2nc(N3CCOCC3)nc(N3CCOCC3)n2)cc1	–	–	–	?	·	·
CCOC(=O)C1CCCN(C(=O)Cn2cccc2C(=O)c2ccccc2)C1 (configuration not stated)	-2.6	–	–	–	?	–
Cc1ccccc1CSc1nc2c(c(=O)[nH]1)CCCC2	·	·	·	–	·	·
O=C(c1ccc(Cl)c(S(=O)(=O)N2CCOCC2)c1)N1CCN(Cc2ccccc2)CC1	·	·	·	–	·	·
CCC(C)(C)NC(=O)C(c1ccc(OC)cc1)N(Cc1cccs1)C(=O)CCC(=O)Nc1cc(C)on1 (configuration not stated)	·	·	·	–	·	·
CSc1nc(-c2ccccc2O)nc(-c2ccccc2O)n1	–	–	–	·	·	·
O=C(c1cc2nc(-c3ccco3)cc(C(F)(F)F)n2n1)N1CCc2ccccc2C1	–	–	–	·	·	·
CSc1nsc(SCC(=O)Nc2ccccn2)n1	–	–	–	–	·	·
COc1cc(-c2nc3cnccn3c2Nc2ccc3c(c2)OCCO3)ccc1O	3.5	–	–	·	–	?
CN(C)c1ccc(N/C=C/C(=O)c2ccccc2)cc1	2.5	-4.4	–	·	?	–
CN(C)c1ccc(NC(=O)Cn2c(=O)n(Cc3ccccc3)c(=O)c3ccccc32)cc1	–	–	–	·	·	·
O=C(C1CCN(S(=O)(=O)c2cccc3cccnc23)CC1)N1CCN(C2CCCC2)CC1	–	–	–	·	·	·
CCCCCn1c(=O)[nH]c2cc(C(=O)NCCN3CCOCC3)ccc2c1=O	–	–	–	–	·	·
N#Cc1ccc(Oc2cccnc2)cc1C#N	–	–	–	·	·	·
Cc1ccc(S(=O)(=O)Cn2nnnc2CN(Cc2ccco2)CC2CCCO2)cc1 (configuration not stated)	–	–	–	–	·	·
SMILES	M1 ag	D1 mod	M1 antag	mHtt clearance	M1 ag confirm	M4 ag counter
CCOC(=O)c1cc2c(=O)n3cccc(C)c3nc2n(C)c1=N	–	·	–	·	·	·
COc1ccc(NC(=O)COc2ccccc2C#N)c(S(=O)(=O)N2CCCCC2)c1	4.4	–	–	·	–	–
CCOC(=O)C1CCCN(c2cc(C)nc3cc(-c4ccc(F)cc4)nn23)C1 (configuration not stated)	30	–	-3.8	–	386	–
CCOC(=O)Cc1cnc(NC(=O)c2ccccc2)s1	3.2	–	–	·	–	?
COC(=O)C(C)n1cnc2c(nnn2-c2ccc(OC)cc2)c1=O (configuration not stated)	–	–	–	–	·	·
Cc1oc(/C=N/NC(=O)CN(c2ccccc2Br)S(C)(=O)=O)cc1Br	·	·	·	–	·	·
Cc1ccc(OCCN2CCN(C(=O)CCC(=O)Nc3nnc(C(C)C)s3)CC2)cc1	13	–	–	–	–	–
